{
  "source": "PubChem BioAssay (NCATS)",
  "note": "Records with an inconclusive call do not appear. Calls of active or inactive are those of the source. Calls come from the whole dose curve; as a rule, active = well fitted cell-killing curve with a large enough effect; inconclusive = small, poorly fitted or top-dose-only effect; inactive = no such curve, though single readings can be large or run the other way. Potency is the fitted concentration of half-maximal effect.",
  "data": [
    {"test": "qHTS of pediatric cancer cell lines to identify multiple opportunities for drug repurposing: Primary screen for Rh41 cells (AID 1347108); note: nearly all actives have a fitted effect of over 70% in size;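 for activity change, negative = cytotoxic: luminescence drop marks cytotoxic hits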", "details": "Rh41 rhabdomyosarcoma viability, CellTiter-Glo luminescence, 48 h; series mostly up to 46 µM; activity change, negative = cytotoxic: at the top concentration", "summary_of_the_method": "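Primary screen of approved and investigational compounds on cells in growth media at 37 degrees C, 5% CO2. MIPE set at 11-point and NPC set at 8-point dilutions; viability scored by ATP-based luminescence at 48 hours.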", "values": [
      {"smiles": "O=C(O)c1nn(Cc2ccc(Cl)cc2Cl)c2ccccc12", "Potency": "inactive"},
      {"smiles": "CCNc1nc(Cl)nc(NCC)n1", "activity change, negative = cytotoxic": "5.67% (inactive)"},
      {"smiles": "NCc1cccnc1", "activity change, negative = cytotoxic": "18.7% (inactive)"},
      {"smiles": "CC1N=C(N)OC1c1ccccc1", "note": "(stereo not given)", "activity change, negative = cytotoxic": "-17.2% [at 92.7 µM] (inactive)"},
      {"smiles": "CCC(=O)O[C@H]1CC[C@H]2[C@@H]3CCC4=CC(=O)CC[C@]4(C)[C@H]3CC[C@]12C", "activity change, negative = cytotoxic": "18.3% (inactive)"},
      {"smiles": "COP(=S)(OC)Oc1ccc(Sc2ccc(OP(=S)(OC)OC)cc2)cc1", "activity change, negative = cytotoxic": "39.2% (inactive)"},
      {"smiles": "CCOC(=O)NC(C)(C)Cc1ccc(Cl)cc1", "activity change, negative = cytotoxic": "5.65% (inactive)"},
      {"smiles": "COc1ccc(CN2CCNCC2)c(OC)c1OC", "activity change, negative = cytotoxic": "9.9% (inactive)"},
      {"smiles": "CC(C)(C)OC(=O)c1ncn2c1[C@@H]1CCCN1C(=O)c1c(Br)cccc1-2", "activity change, negative = cytotoxic": "16.2% (inactive)"},
      {"smiles": "CC(CC(C#N)(c1ccccc1)c1ccccc1)N(C)C", "note": "(stereo not given)", "activity change, negative = cytotoxic": "-25% [at 92.7 µM] (inactive)"},
      {"smiles": "COP(=O)(OC)C(O)C(Cl)(Cl)Cl", "note": "(stereo not given)", "activity change, negative = cytotoxic": "19.8% (inactive)"},
      {"smiles": "CCOC(=O)NC(O)C(Cl)(Cl)Cl", "note": "(stereo not given)", "activity change, negative = cytotoxic": "4.57% (inactive)"},
      {"smiles": "CC(C)=C[C@@H]1[C@@H](C(=O)OCc2coc(Cc3ccccc3)c2)C1(C)C", "activity change, negative = cytotoxic": "14.1% (inactive)"},
      {"smiles": "CCCOC(=O)Cc1ccc(OCC(=O)N(CC)CC)c(OC)c1", "activity change, negative = cytotoxic": "16.1% (inactive)"},
      {"smiles": "C[C@]12CC[C@H]3[C@@H](CCC4=CC(=O)CC[C@@H]43)[C@@H]1CC[C@@H]2O", "activity change, negative = cytotoxic": "21.8% (inactive)"},
      {"smiles": "CC[C@H]1C[C@@H]2C[C@H]3c4[nH]c5ccc(OC)cc5c4CCN(C2)[C@@H]13", "Potency": "30 µM (active)"},
      {"smiles": "C1CN2CCC1CC2", "activity change, negative = cytotoxic": "31.3% (inactive)"},
      {"smiles": "O=c1[nH]c2cc(Cl)ccc2n1C1CCNCC1", "activity change, negative = cytotoxic": "35.3% (inactive)"},
      {"smiles": "CN(C)CCc1c[nH]c2cccc(O)c12", "activity change, negative = cytotoxic": "-4.36% [at 92.7 µM] (inactive)"},
      {"smiles": "CCN(CC)Cc1nccn1-c1ccc([N+](=O)[O-])cc1C(=O)c1ccccc1Cl", "activity change, negative = cytotoxic": "1.46% (inactive)"},
      {"smiles": "C#C[C@]1(O)C=C[C@H]2[C@@H]3CCC4=CC(=O)CC[C@@H]4[C@H]3CC[C@@]21CC", "activity change, negative = cytotoxic": "16.4% (inactive)"},
      {"smiles": "COc1cc(C[C@@H](C)N)c(OC)cc1Br", "activity change, negative = cytotoxic": "0.706% [at 92.7 µM] (inactive)"},
      {"smiles": "CCOC(=O)C1(c2ccccc2)CCN(CCc2ccc(N)cc2)CC1", "activity change, negative = cytotoxic": "19.2% (inactive)"},
      {"smiles": "O=C(NC(=O)c1c(F)cccc1F)Nc1cc(Cl)c(OC(F)(F)C(F)C(F)(F)F)cc1Cl", "note": "(stereo not given)", "activity change, negative = cytotoxic": "23.3% (inactive)"},
      {"smiles": "CNC(=O)Oc1cccc2ccccc12", "activity change, negative = cytotoxic": "18.7% (inactive)"},
      {"smiles": "Cc1ncc2n1-c1ccc(Cl)cc1C(c1ccccc1F)=NC2", "activity change, negative = cytotoxic": "0.725% (inactive)"},
      {"smiles": "CCOC(=O)C(c1c(O)c2ccccc2oc1=O)c1c(O)c2ccccc2oc1=O", "activity change, negative = cytotoxic": "32.8% (inactive)"},
      {"smiles": "CC[C@H](O)C(C[C@H](C)N(C)C)(c1ccccc1)c1ccccc1", "Potency": "44.1 µM (active)"},
      {"smiles": "Nc1ccc(N)cc1", "activity change, negative = cytotoxic": "19.2% (inactive)"},
      {"smiles": "CC(C)C(Br)C(=O)NC(N)=O", "note": "(stereo not given)", "activity change, negative = cytotoxic": "12.7% (inactive)"},
      {"smiles": "O=C(O)CCCCCCNC1c2ccccc2CCc2ccccc21", "activity change, negative = cytotoxic": "18.2% (inactive)"},
      {"smiles": "O=c1n(Cl)c(=O)n(Cl)c(=O)n1Cl", "activity change, negative = cytotoxic": "28% (inactive)"},
      {"smiles": "C[N+](C)(C)CCOC(=O)C(O)(c1ccccc1)c1ccccc1", "activity change, negative = cytotoxic": "14.5% (inactive)"},
      {"smiles": "c1cc2c(c(N3CCNCC3)c1)OCCO2", "activity change, negative = cytotoxic": "19% (inactive)"},
      {"smiles": "COCC(=O)N(c1c(C)cccc1C)C(C)C(=O)OC", "note": "(stereo not given)", "activity change, negative = cytotoxic": "21% (inactive)"}
    ]}
  ]
}
